Several values for one entry are separate records, joined by “and”; a condition that tells them apart may be missing. Equal values may be shown once. Out of some 5,500 compounds screened, about 2,000 (36%) were called active. Another 18% or so got no clear call; they are omitted. Cut-off read from the data, not from the text of the source: active = normalized growth mostly below about 0.91 (no sharp cut-off); inconclusive = no clear call, values can overlap the other calls; inactive = mostly above about 0.92. This is one part of the list.
Test: chemical genetic growth profiling, strain panel (AID 1159580);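 note: tested at 20 µM; growth read once vehicle control cultures reached saturation at 30 °C; 1 = growth at the plate median or of vehicle wells; lower values mean less growth of the strain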
Conditions: S. cerevisiae deletion strains, growth OD

Measured: normalized growth

CC1=C(C(=O)O)N2C(=O)[C@@H](NC(=O)[C@@H](N)c3ccc(O)cc3)[C@H]2SC1
inactive: locus YAL013W, strain DEP1, hits give low values 0.993 | locus YAL021C, strain ccr4, hits give low values 1.02 | locus YAL026C, strain drs2, hits give low values 1.04 | locus YAL030W, strain snc1, hits give low values 1.03 | locus YBL061C, strain skt5, hits give low values 1.03 | locus YBR009C, strain hhf1, hits give low values 1.03 | locus YBR021W, strain FUR4, hits give low values 1.01 | locus YBR023C, strain chs3, hits give low values 1.06 | locus YBR171W, strain sec66, hits give low values 1.03 | locus YBR229C, strain ROT2, hits give low values 0.958 | locus YBR231C, strain swc5, hits give low values 1.04 | locus YBR279W, strain paf1, hits give low values 1.02 | locus YCL011C, strain gbp2, hits give low values 1.01 | locus YCL016C, strain dcc1, hits give low values 1.03 | locus YCL029C, strain bik1, hits give low values 0.984 | locus YCL061C, strain MRC1, hits give low values 1.04 | locus YCL069W, strain vba3, hits give low values 1.03 | locus YCR088W, strain abp1, hits give low values 1.02 | locus YDL005C, strain med2, hits give low values 1.03 | locus YDL035C, strain GPR1, hits give low values 0.956 | locus YDL040C, strain nat1, hits give low values 1.02 | locus YDL074C, strain BRE1, hits give low values 1.01 | locus YDL101C, strain DUN1, hits give low values 0.99 | locus YDL185W, strain tfp1, hits give low values 0.953 | locus YDL192W, strain arf1, hits give low values 0.971 | locus YDR001C, strain nth1, hits give low values 1.04 | locus YDR069C, strain doa4, hits give low values 1.05 | locus YDR101C, strain arx1, hits give low values 0.965 | locus YDR137W, strain rgp1, hits give low values 1.03 | locus YDR150W, strain NUM1, hits give low values 0.985 | locus YDR159W, strain sac3, hits give low values 1.04 | locus YDR162C, strain NBP2, hits give low values 0.967 | locus YDR195W, strain ref2 1 | locus YDR297W, strain sur2, hits give low values 1.03 | locus YDR318W, strain mcm21, hits give low values 0.994 | locus YDR334W, strain swr1, hits give low values 1.03 | locus YDR335W, strain msn5, hits give low values 1.02 | locus YDR388W, hits give low values 0.979 | locus YDR392W, strain spt3, hits give low values 1.05 | locus YDR502C, strain sam2, hits give low values 0.984 | locus YEL003W, strain gim4, hits give low values 1.03 | locus YEL037C, strain rad23, hits give low values 1.03 | locus YEL061C, strain CIN8 (second series), hits give low values 1.04 | locus YEL061C, strain CIN8, hits give low values 0.988 | locus YER015W, strain faa2, hits give low values 1.01 | locus YER016W, strain bim1, hits give low values 1.02 | locus YER110C, hits give low values 0.973 | locus YER111C, strain swi4, hits give low values 1.03 | locus YER155C, strain BEM2 (second series), hits give low values 1.07 | locus YER155C, strain BEM2, hits give low values 0.995 | locus YER167W, strain BCK2, hits give low values 0.995 | locus YFR010W, strain ubp6, hits give low values 1.06 | locus YGL078C, strain dbp3, hits give low values 1 | locus YGL086W, strain mad1, hits give low values 0.982 | locus YGL167C, strain pmr1, hits give low values 1.03 | locus YGL173C, strain kem1, hits give low values 1.04 | locus YGL227W, strain vid30, hits give low values 1.03 | locus YGL240W, strain doc1, hits give low values 1.03 | locus YGL248W, strain PDE1, hits give low values 1.01 | locus YGL253W, strain hxk2, hits give low values 1.02 | locus YGR135W, strain pre9, hits give low values 1.03 | locus YGR229C, strain SMI1, hits give low values 0.978 | locus YGR252W, strain gcn5, hits give low values 0.999 | locus YHR013C, strain ard1, hits give low values 1.06 | locus YHR027C, strain rpn1, hits give low values 1.02 | locus YHR030C, strain SLT2, hits give low values 0.986 and 0.97 | locus YHR079C, strain IRE1 (second series), hits give low values 0.985 | locus YHR079C, strain IRE1, hits give low values 0.99 | locus YHR094C, strain hxt1, hits give low values 0.983 | locus YHR129C, strain ARP1, hits give low values 0.987 | locus YHR142W, strain chs7, hits give low values 1.04 | locus YHR200W, strain rpn10, hits give low values 0.967 | locus YIL066C, strain RNR3, hits give low values 0.98 | locus YIL073C, strain SPO22, hits give low values 0.981 | locus YIL125W, strain kgd1, hits give low values 0.988 | locus YIR030C, strain dcg1, hits give low values 0.982 | locus YJL092W, strain hpr5, hits give low values 1.04 | locus YJL095W, strain BCK1 (second series), hits give low values 1.02 | locus YJL095W, strain BCK1, hits give low values 1.05 and 0.976 | locus YJL115W, strain asf1, hits give low values 1.04 | locus YJL129C, strain trk1, hits give low values 1.04 | locus YJL134W, strain LCB3, hits give low values 0.983 | locus YJL154C, strain vps35, hits give low values 1.01 | locus YJL164C, strain tpk1, hits give low values 1.03 | locus YJL166W, strain qcr8, hits give low values 1.03 | locus YJL168C, strain set2, hits give low values 0.982 | locus YJL187C, strain SWE1 (second series), hits give low values 1 | locus YJR043C, strain POL32, hits give low values 0.97 | locus YJR066W, strain TOR1, hits give low values 0.979 | locus YKL009W, strain mrt4, hits give low values 1.05 | locus YKL068W, hits give low values 0.978 | locus YKL085W, strain MDH1 (second series), hits give low values 0.991 | locus YKL085W, strain MDH1, hits give low values 0.991 | locus YKL160W, strain elf1, hits give low values 1.02 | locus YKR001C, strain vps1, hits give low values 0.993 | locus YKR026C, strain gcn3, hits give low values 0.999 | locus YKR091W, strain srl3, hits give low values 1.03 | locus YLL001W, strain dnm1, hits give low values 1.04 | locus YLL026W, hits give low values 1.03 | locus YLL041C, strain sdh2, hits give low values 1.03 | locus YLR027C, strain aat2, hits give low values 1.03 | locus YLR039C, strain RIC1, hits give low values 0.992 | locus YLR058C, strain SHM2, hits give low values 0.988 | locus YLR102C, strain apc9, hits give low values 0.985 | locus YLR113W, strain HOG1, hits give low values 0.932 | locus YLR221C, strain rsa3, hits give low values 1.04 | locus YLR258W, strain gsy2, hits give low values 1.02 | locus YLR262C, strain YPT6 (second series), hits give low values 1.07 | locus YLR262C, strain YPT6, hits give low values 0.941 | locus YLR268W, strain sec22, hits give low values 0.977 | locus YLR320W, strain mms22, hits give low values 1.03 | locus YLR330W, strain CHS5, hits give low values 0.988 | locus YLR342W, strain FKS1 (second series), hits give low values 0.979 | locus YLR342W, strain FKS1, hits give low values 1.03 | locus YLR357W, strain rsc2, hits give low values 1.04 | locus YLR370C, strain arc18, hits give low values 1.02 | locus YLR371W, strain rom2, hits give low values 0.968 | locus YLR384C, strain iki3, hits give low values 1.03 | locus YLR418C, strain cdc73, hits give low values 1.02 | locus YML016C, strain PPZ1, hits give low values 0.99 | locus YML032C, strain rad52, hits give low values 0.984 | locus YML120C, strain ndi1, hits give low values 1.03 | locus YML124C, strain tub3, hits give low values 0.981 | locus YMR058W, strain fet3, hits give low values 1 | locus YMR078C, strain ctf18, hits give low values 0.982 | locus YMR125W, strain sto1, hits give low values 1.04 | locus YMR129W, hits give low values 1.03 | locus YMR205C, strain PFK2, hits give low values 1.03 | locus YMR223W, strain ubp8, hits give low values 1.01 | locus YMR231W, strain pep5, hits give low values 1.02 | locus YMR263W, strain SAP30, hits give low values 0.996 | locus YMR307W, strain GAS1, hits give low values 0.967 | locus YNL067W, strain RPL9B, hits give low values 1 | locus YNL071W, strain lat1, hits give low values 1.02 | locus YNL128W, strain TEP1, hits give low values 0.983 | locus YNL183C, strain NPR1, hits give low values 0.929 | locus YNL209W, strain ssb2, hits give low values 1.01 | locus YNL233W, strain BNI4, hits give low values 1.02 | locus YNL248C, strain rpa49, hits give low values 1.04 | locus YNL250W, strain rad50, hits give low values 0.984 | locus YNL271C, strain bni1, hits give low values 0.984 | locus YNL298W, strain CLA4, hits give low values 0.981 | locus YNL307C, strain MCK1, hits give low values 0.983 | locus YNL322C, strain KRE1 (second series), hits give low values 1.03 | locus YNL322C, strain KRE1, hits give low values 0.998 | locus YNR049C, strain mso1, hits give low values 1.03 | locus YNR052C, strain pop2, hits give low values 0.982 | locus YOL006C, strain TOP1, hits give low values 1.1 | locus YOL012C, strain htz1 0.974 | locus YOL147C, strain pex11, hits give low values 0.994 | locus YOR001W, strain rrp6, hits give low values 1.06 | locus YOR061W, strain CKA2, hits give low values 0.968 | locus YOR069W, strain VPS5, hits give low values 0.987 | locus YOR070C, strain gyp1, hits give low values 1.02 | locus YOR080W, strain dia2, hits give low values 1.03 | locus YOR083W, strain WHI5, hits give low values 1.03 | locus YOR106W, strain vam3, hits give low values 1.03 | locus YOR136W, strain idh2, hits give low values 0.978 | locus YOR144C, strain elg1, hits give low values 0.981 | locus YOR184W, strain ser1, hits give low values 0.988 | locus YOR231W, strain MKK1, hits give low values 0.966 | locus YOR265W, strain rbl2, hits give low values 1.02 | locus YOR270C, strain vph1, hits give low values 1.04 | locus YOR290C, strain snf2, hits give low values 1.03 | locus YOR316C, strain cot1, hits give low values 0.957 | locus YPL051W, strain arl3, hits give low values 1.04 | locus YPL078C, strain atp4, hits give low values 1.05 | locus YPL106C, strain sse1, hits give low values 1.02 | locus YPL240C, strain hsp82, hits give low values 1.02 | locus YPL241C, strain CIN2, hits give low values 0.989 | locus YPL256C, strain CLN2, hits give low values 0.976 | locus YPR119W, strain clb2, hits give low values 0.972 | locus YPR141C, strain kar3, hits give low values 0.958 | locus YPR163C, strain tif3, hits give low values 0.981 | locus YPR167C, strain met16, hits give low values 0.989 | strain wtn01, hits give low values 0.987

Source: PubChem BioAssay AID1159580 (chemical genetic matrix, 2015)
